High-throughput results as filed in PubChem.
Vaccinia mCherry: qHTS for Stage-Specific Inhibitors of Vaccinia Orthopoxvirus: mCherry Reporter Primary qHTS; Vaccinia virus mCherry reporter infection, fluorescence; Potency, µM (titrated, usually from 36.5 µM), for the others: at the top dose activity change, negative = inhibition, most hits filed as inhibitors; 0.63% of 310,000 active; AID 720579, 2013; calls by dose curve; tested in A549 cells; further: potency means the concentration at half of the fitted maximal effect; on the % scale 0 is the no-effect control and ±100 the full control effect; nearly all actives have a fitted effect of over 35% in size
LASV entry inh: qHTS for Inhibitors of binding or entry into cells for Lassa Virus | Lassa virus pseudotype entry inhibition, cell reporter | 1.2% of 300,000 active | Potency, µM (top dose mostly 37.9 µM), without a hit: at the highest dose activity change, negative = inhibition, hits mostly inhibitors; calls by dose curve; tested in HEK293 cells; further: potency means the concentration at half of the fitted maximal effect; on the % scale 0 is the no-effect control and ±100 the full control effect; nearly all actives have a fitted effect of over 50% in size
Shiga toxin inh: A qHTS for Small Molecule Inhibitors of Shiga Toxin. inhibition, % at 38.7 µM. 9.2% of 290,000 active. Vero cells, Shiga toxin protein synthesis inhibition reporter; in the data active means inhibition mostly above about 28%, no sharp cut-off; inactive means mostly below about 43%; further: 0% is about no effect
Vaccinia Venus: qHTS for Stage-Specific Inhibitors of Vaccinia Orthopoxvirus: Venus Reporter Primary qHTS | Potency, µM (top dose mostly 36.5 µM), without a hit: at the highest dose activity change, negative = inhibition, hits mostly inhibitors | 0.46% of 330,000 active | AID 720580, 2013 | Vaccinia virus Venus reporter expression, fluorescence; calls by dose curve; tested in A549 cells; further: potency means the concentration at half of the fitted maximal effect; on the % scale 0 is the no-effect control and ±100 the full control effect; nearly all actives have a fitted effect of over 30% in size
CHX counter: Cycloheximide Counterscreen for Small Molecule Inhibitors of Shiga Toxin; cell reporter, cycloheximide protein synthesis inhibition counterscreen; max response, %; 12% of 300,000 active; in the data active means max response mostly above about 13%, no sharp cut-off; inactive means mostly below about 14%; further: read at 38.3 µM for the half of the compounds with a filed dose; 0% is about no effect
MARV entry inh: qHTS for inhibitors of binding or entry into cells for Marburg Virus; Marburg virus pseudotyped entry inhibition, cell reporter; Potency, µM (highest dose often 37.8 µM), for the others: at the top dose activity change, negative = inhibition, usual class: inhibitors; 1.8% of 300,000 active; AID 540276, 2011; calls by dose curve; tested in HEK293 cells; further: potency means the concentration at half of the fitted maximal effect; on the % scale 0 is the no-effect control and ±100 the full control effect
HeLa G2M arrest: Cell cycle validation with wells to cells screening paradigm. shares compounds with MARV entry inh. HeLa cell cycle G2/M arrest, Hoechst DNA content imaging. Potency, µM, hits mostly inhibitors. 60% of 25 active. AID 2441, 2010
WI-38 tox: High Content Assay for Compounds that inhibit the Assembly of the Perinucleolar Compartment: WI-38 Cytotoxicity; shares compounds with MARV entry inh; 120 tested, under 10 active; AID 2729, 2010; WI-38 normal lung fibroblasts, ATPLite luminescence ATP viability, 24 h; Potency, µM (series often up to 46.1 µM), for the others: at the top dose activity change, negative = cytotoxicity, hits mostly inhibitors
PNC assembly inh: High Content Assay for Compounds that inhibit the Assembly of the Perinucleolar Compartment: Confirmation of PNC Inhibition. shares compounds with MARV entry inh. PC3M PTB-GFP, PNC prevalence imaging, 16 h. Potency, µM (titrated, usually from 46.1 µM), for inactives: top-dose activity, negative = PNC inhibition, most hits filed as inhibitors. 50% of 120 active. AID 2730, 2010
PC3M casp3-7: High Content Assay for Compounds that inhibit the Assembly of the Perinucleolar Compartment: PC3M Caspase 3/7 Activation; shares compounds with MARV entry inh; PC3M-GFP caspase 3/7 activation, luminescence, 24 h; activity change, positive = activation, % at 46.1 µM; 120 tested, under 10 active
Numbers without * were called inactive; i = inactive; ? = inconclusive; . = not tested or not shown; [ ] = remark or other dose. The full list was thinned out, with hits kept by preference. Unless noted, the call rests on the fitted dose curve; in most records, active means well fitted curve in the direction sought with a large enough effect; inconclusive means small, poorly fitted or top-dose-only effect, or another doubt; inactive means no such curve, though single readings can be large; an effect the other way counts as inactive or inconclusive.

SMILES	Vaccinia mCherry	LASV entry inh	Shiga toxin inh	Vaccinia Venus	CHX counter	MARV entry inh	WI-38 tox	PNC assembly inh	PC3M casp3-7	others
O=C(N/N=C/c1cc2c3c(c1O)CCCN3CCC2)c1ccccc1O	?	1.3µM*	18.5	?	16.4	1.46µM*	-10.8%	?	-8.0
CC(/C=C/c1ccccc1)=N/NC(=O)c1cc([N+](=O)[O-])cc([N+](=O)[O-])c1	-14.3%	?	-0.9	-8.4%	-10.3	?	-19.9%	?	-2.1
CC(=O)c1ccc(-n2c(SCC(=O)c3c[nH]c4ccccc34)nc3ccccc3c2=O)cc1	-7.0%	.	7.1	-23.7%	14.6	3.4%	-16.8%	28.0%	-6.9
Cc1ccc(Sc2c(C)nn(-c3ccccc3)c2OC(=O)C(C)(C)C)cc1	-4.8%	21.3%[46.1 µM]	.	7.5%	.	-27.8%[46.1 µM]	.	.	.
CCOC(=O)c1sc2ccccc2c1S(=O)(=O)Nc1cc(OC)ccc1OC	-7.5%	-19.6%[46.1 µM]	.	2.9%	.	.	.	.	.
Nc1cccc(-c2nc3ccc(N)cc3s2)c1	?	?	37.4	-20.2%	21.2*	11.2µM*	28.2µM*	5.01µM*	-25.6
COc1cccc(NC(=O)Cn2c(=O)n(-c3ccc(C)cc3)c(=O)c3ccccc32)c1	-9.3%	-25.3%[46.1 µM]	.	-16.9%	.	?	.	.	.
COc1ccc(C)cc1NC(=O)c1ccc(NS(=O)(=O)c2cccs2)cc1	-17.0%	-15.8%[46.1 µM]	-7.2	-11.8%	-3.6	2.5%[46.1 µM]	.	.	.
CCn1cc(C(=O)NCCc2ccc(C)cc2)c(=O)c2cc(S(=O)(=O)N3CCC(C)CC3)ccc21	?	12.8%[46.1 µM]	.	-25.5%	.	?	.	.	.
CN(C)C(=O)C(=O)c1c(-c2ccccc2)cc2ccccn12	.	8.1%	11.1	-27.3%	7.9	19.3%	.	.	.
O=C(COc1ccc(Cl)cc1)Nc1nnc2n1CCS2	-6.2%	13.8%[46.1 µM]	.	-4.1%	.	.	.	.	.
C=C(C)C(=O)/C=C/C=C/c1ccccc1	.	.	.	.	.	-87.0%[14.2 µM]	.	.	.
O=c1[nH]c(=O)n([C@H]2C[C@H](O)[C@@H](CO)O2)cc1Br	-13.0%	-3.4%	.	0.6%	.	20.5%	.	.	.	HeLa G2M arrest=?
Cc1cccc(NC2=C/C(=N/S(=O)(=O)c3cccs3)c3ccccc3C2=O)c1	i	3.16µM*	26.1	-0.1%	14.5*	?	?	14.1µM*	?
CCC(=NCc1cc(OC)cc(OC)c1)c1c(O)n(C)c(=O)n(C)c1=O	.	?	-10.2	.	2.4	20.6µM*	7.4%	?	-10.3
Cc1oc(-c2ccccc2Cl)nc1CSCC(=O)N1CCCC1	.	0.651µM*	25.1	.	8.3	?	9.1%	3.98µM*	-5.7
CCN(CC)c1ccc(N=Cc2ccccc2[N+](=O)[O-])cc1	?	?	12.3	?	-1.7	?	-20.1%	-8.1%	-7.5
CC1CCN(CC(=O)c2ccc3c(c2)OCCO3)CC1	-7.9%	-21.2%	20.9	-2.3%	8.5	5.9%	.	.	.
O=C(COc1cccnc1[N+](=O)[O-])Nc1ccc2c(c1)OCO2	.	6.5%	59.2	.	-1.8	9.6%	.	.	.
O=C(Nc1ccc(NC(=O)C2CC2)cn1)c1ccccc1Cl	-15.2%	?	49.5*	0.1%	33.3*	?	?	35.5µM*	-18.6
CN(C)S(=O)(=O)c1ccc2c(c1)/C(=C/c1cc3c([nH]1)CCCC3)C(=O)N2	-9.9%	?	.	31.8%	.	?	.	.	.	HeLa G2M arrest=?
O=C(NC(CSCc1ccccc1)C(=O)N/N=C/c1ccc(O)cc1O)c1ccc([N+](=O)[O-])cc1 (centres undefined)	.	9.2µM*	45.7	.	13.6	4.61µM*	-3.5%	?	-2.9
CCNc1nc(NCC)n2c(SCC(=O)Nc3ccc(C)c(C)c3)nnc2n1	0.0%	7.1%	.	-9.6%	.	-0.4%[46.1 µM]	.	.	.
Cc1ccc(C(O)(C(=O)NNC(=O)CN2CCN(C)CC2)c2ccc(C)cc2)cc1	i	3.1%	-14.9	-16.1%	4.6	?	-9.8%	-3.7%	-7.0
O=[N+]([O-])c1ccc(OCCCOc2cccc3cccnc23)cc1	-12.3%	1.2%[46.1 µM]	.	-6.6%	1.2	?	.	.	.
SMILES	Vaccinia mCherry	LASV entry inh	Shiga toxin inh	Vaccinia Venus	CHX counter	MARV entry inh	WI-38 tox	PNC assembly inh	PC3M casp3-7	others
Cn1c(=O)oc2cc(S(=O)(=O)N3CCCC(C(=O)Nc4ccc(Br)cc4F)C3)ccc21 (centres undefined)	-2.1%	-1.7%[46.1 µM]	.	-9.4%	.	?	.	.	.
CC(=O)Nc1ccc(C(=O)N2CCCC(c3cc(C(=O)Nc4ccccc4Cl)no3)C2)cc1 (centres undefined)	-6.6%	.	.	1.1%	.	.	.	.	.
Cc1c2cnn(CC(=O)NCc3ccc(F)cc3)c(=O)c2c(C)n1Cc1cccc(Cl)c1	-14.9%	-1.4%[46.1 µM]	.	-23.6%	.	?	.	.	.
COc1ccc(-c2nc(NC(=O)c3n[nH]c(=O)c4ccccc34)sc2C)cc1	-2.8%	1.03µM*	2.1	0.4%	-3.1	0.794µM*	10.9%	3.98µM*	-5.1
CCN(CC)C(=S)SSC(=S)N(CC)CC	-7.0%	2.91µM*	-7.1	-6.2%	-5.2	3.55µM*	?	?	1.3
O=C1C2CCCN2C(c2ccc(F)cc2)N1c1ccc(Cl)cc1 (centres undefined)	-5.1%	.	16.6	-0.9%	4.3	.	-20.5%	15.8µM*	-3.3
CC(=O)Nc1ncc(Cc2cccc(Cl)c2Cl)s1	i	-23.7%	21.9	-4.7%	3.9	22.0%[46.1 µM]	.	.	.
COc1ccc(NS(=O)(=O)c2ccc3oc(SC(C)C(N)=O)nc3c2)cc1 (centres undefined)	?	?	-16.3	?	1.0	?	.	.	.
CCc1ccc(N(CC)C(=O)c2cc3c(=O)oc4ccc(C)cc4c3s2)cc1	-1.1%	-25.0%[46.1 µM]	.	1.2%	.	7.0%[46.1 µM]	.	.	.
CCN1C(=O)c2cccc3c(S(=O)(=O)N(C(=O)c4ccncc4)c4ccc(OC)cc4)ccc1c23	i	?	23.8	-21.9%	0.9	?	-2.8%	-0.9%	-3.5
Cc1nn(Cc2ccc([N+](=O)[O-])cc2)c(=O)n1-c1cccc(Cl)c1	-6.3%	9.3%	-12.9	-6.9%	-1.4	-1.3%[46.1 µM]	.	.	.
O=C(Nc1cccnc1)c1cccs1	.	?	4.7	.	8.0	?	7.3%	8.91µM*	-13.0
